Records with an inconclusive call do not appear. A call without a number means that no potency is given here. Calls of active or inactive are those of the source. The call rests on the fitted dose curve; in most records, active means well fitted cell-killing curve with a large enough effect in the repeat runs; inconclusive means weak or mixed curves, or effect the other way; inactive means flat fitted curve, though single readings scatter.
Experiment: cAMP Responsive Elements (CRE) small molecule antagonists, cell-based qHTS assay: qHTS cell viability counter screen (AID 2060913); further: nearly all actives have a fitted effect of over 40% in size
Settings: CRE-bla HEK293T viability, CellTiter-Glo luminescence, 5 h; series mostly up to 92.4 µM
Procedure, shortened: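 Viability of NKH477-stimulated (0.25 uM final) CRE-bla HEK293T cells is measured by CellTiter-Glo luminescence following 3 hrs compound exposure at 37 C.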
Potency means the concentration at half of the fitted maximal effect.

| SMILES | Potency |
| --- | --- |
| CC(C)(C#N)C(C)(C)C#N | inactive |
| CCOC(=O)CP(=O)(OCC)OCC | inactive |
| O=S(=O)(O)C(F)(F)C(F)(F)C(F)(F)C(F)(F)C(F)(F)C(F)(F)F | inactive |
| CC#C[C@]1(O)CC[C@H]2[C@@H]3C[C@H](C)C4=CC(=O)CC[C@]4(C)[C@H]3CC[C@@]21C | inactive |
| CCN(CC)C(=O)Cl | inactive |
| CCOP(=S)(OCC)Oc1ncn(-c2ccccc2)n1 | inactive |
| CCCCOC(=O)c1ccccc1C(=O)O | inactive |
| NC(=O)CS(=O)C(c1ccccc1)c1ccccc1 (stereo unspecified) | inactive |
| O=C1C(Cl)=C(Cl)C(=O)C(Cl)=C1Cl | inactive |
| CN/C(=N\[N+](=O)[O-])NCc1cnc(Cl)s1 | inactive |
| O=C(NC(=O)c1c(F)cccc1F)Nc1ccc(Cl)cc1 | inactive |
| CCC(C)n1c(=O)[nH]c(C)c(Br)c1=O (stereo unspecified) | inactive |
| CCCCC1C(=O)NC(=O)N(C2CCCCC2)C1=O (stereo unspecified) | inactive |
| CN(C)P(=O)(N(C)C)N(C)C | inactive |
| c1ccc(N=NNc2ccccc2)cc1 | inactive |
| CC1CCC(C(C)C)C(OC(=O)c2ccccc2N)C1 (stereo unspecified) | 47.9 µM (active) |
| CCn1cc[n+](C)c1C | inactive |
| CC(C)(C#N)N=NC(C)(C)C#N | inactive |
| CCCCNC(=O)n1c(NC(=O)OC)nc2ccccc21 | inactive |
| CSSC | inactive |
| COP(=S)(OC)Oc1ccc(SC)c(C)c1 | inactive |
| CCCCCON=O | inactive |
| O=P(O)(O)CCCl | inactive |
| Nc1ccc(-c2ccc(N)c(N)c2)cc1N | inactive |
| CCSCc1ccccc1OC(=O)NC | inactive |
| CNC(=O)O/N=C(\C)SC | inactive |

Source: PubChem BioAssay (Tox21)
